Experiments:
Experiment in all cases: PBM binding z-score (relative to random genomic background probes); higher = stronger binding; sequences stand for … in GC…GCGATTGACAGCGTAGAATGAAGG
[1] = test system: FXR:RXRa (NR concentration 270 nM, RXRa partner concentration 90 nM)
Outline: (§1)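 Binding buffer was PBS pH 7.4 with 2% milk, 0.02% Triton X-100, 1 mM DTT, 0.2 mg/mL BSA and 0.4 mg/ml salmon testes DNA. In it, ligand-free nuclear receptor dimers were incubated 1 h on custom Agilent 4×180K protein-binding microarrays carrying double-stranded probes. Antibodies against each partner (one per run) detected binding, and z-scores were calculated against random background probes after regression normalization of scanned fluorescence.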

[2] = test system: LXRa:RXRa (NR concentration 270 nM, RXRa partner concentration 90 nM)
Outline: as §1

[3] = test system: LXRa homodimer (NR concentration 270 nM)
Outline: as §1

[4] = test system: LXRb:RXRa (NR concentration 270 nM, RXRa partner concentration 90 nM)
Outline: as §1

[5] = test system: LXRb homodimer (NR concentration 270 nM)
Outline: as §1

[6] = test system: PPARa:RXRa (NR concentration 270 nM, RXRa partner concentration 90 nM)
Outline: as §1

[7] = test system: PPARg:RXRa (NR concentration 180 nM, RXRa partner concentration 90 nM)
Outline: as §1

[8] = test system: PPARg:RXRa 270nM:90nM, anti-RXR (NR concentration 270 nM, RXRa partner concentration 90 nM)
Outline: as §1

[9] = test system: PPARg:RXRa 30nM:10nM, anti-RXR (NR concentration 30 nM, RXRa partner concentration 10 nM)
Outline: as §1

[10] = test system: PPARg:RXRa 90nM:30nM, anti-RXR (NR concentration 90 nM, RXRa partner concentration 30 nM)
Outline: as §1

[11] = test system: PPARg:RXRa DBDmut IVT, anti-RXR (DBD mutation: RXRa K156A/R161A, NR concentration 270 nM, RXRa partner concentration 90 nM)
Outline: as §1

[12] = test system: PPARg:RXRa IVT, anti-PPARg (NR concentration 270 nM, RXRa partner concentration 90 nM)
Outline: as §1

[13] = test system: PPARg DBDmut:RXRa IVT, anti-PPARg (DBD mutation: PPARg1 K132A/R137A, NR concentration 270 nM, RXRa partner concentration 90 nM)
Outline: as §1

[14] = test system: PPARg DBDmut IVT, anti-PPARg (DBD mutation: PPARg1 K132A/R137A, NR concentration 270 nM)
Outline: as §1

[15] = test system: PPARg homodimer (NR concentration 180 nM)
Outline: as §1

[16] = test system: PXR:RXRa (NR concentration 270 nM, RXRa partner concentration 90 nM)
Outline: as §1

[17] = test system: PXR homodimer (NR concentration 270 nM)
Outline: as §1

[18] = test system: RARa:RXR (NR concentration 270 nM, RXRa partner concentration 90 nM)
Outline: as §1

[19] = test system: RARa homodimer (NR concentration 270 nM)
Outline: as §1

[20] = test system: RARb:RXRa (NR concentration 270 nM, RXRa partner concentration 90 nM)
Outline: as §1

Sequence | PBM binding z-score [1] | PBM binding z-score [2] | PBM binding z-score [3] | PBM binding z-score [4] | PBM binding z-score [5] | PBM binding z-score [6] | PBM binding z-score [7] | PBM binding z-score [8] | PBM binding z-score [9] | PBM binding z-score [10] | PBM binding z-score [11] | PBM binding z-score [12] | PBM binding z-score [13] | PBM binding z-score [14] | PBM binding z-score [15] | PBM binding z-score [16] | PBM binding z-score [17] | PBM binding z-score [18] | PBM binding z-score [19] | PBM binding z-score [20]
ATATGTATGTTAGCTGGGGTCATTCAGACTAGGC | 3.96 | 4.22 | 1.92 | 4.33 | 1.31 | 4.48 | 2.06 | 2.85 | 1.26 | 2.08 | 2.2 | 2.3 | 1.51 | 1.76 | 1.82 | 5.63 | 2.99 | 5.55 | 0.578 | 2.6
CAAACTAGGTCACCGGAGGGTCAAAGTCCGCATG | 5.69 | 5.1 | 1.95 | 4.16 | 0.645 | 5.86 | 8.8 | 7.65 | 4.96 | 7.5 | 8.31 | 8.77 | 2.75 | 0.546 | 4.78 | 5.16 | 0.605 | 6.42 | 1.73 | 4.89
CTCGAAGGGTCGGTTGAGGTGAGTATACGGATAA | 2.14 | 0.689 | -0.0739 | 0.752 | -0.256 | 1.37 | 0.221 | 0.4 | 0.00814 | 0.0401 | -0.575 | 0.478 | -0.346 | 0.307 | 0.548 | 1.86 | 0.399 | 1.32 | -0.148 | 1.88
CCTGCTAAGTCATGGTCAGCTAATCTACAGTATG | -0.197 | -0.105 | -0.185 | -0.137 | -0.307 | -0.22 | -0.135 | -0.368 | -0.358 | -0.204 | 0.985 | -0.177 | -0.766 | -0.271 | 0.146 | -0.158 | -0.39 | -0.0535 | -0.167 | 0.586
TCTAGTTGGTCACGGAGGTCACATACGACGGGTA | 3.08 | 3.35 | 2.47 | 3.46 | 0.637 | 3.93 | 3.1 | 3.94 | 3.8 | 3.63 | 2.69 | 4.21 | 1.22 | 1.14 | 2.46 | 4.38 | 1.7 | 4.13 | 1.16 | 3.84
ACTCGGAGGACAACGGTCAGAGCTACGCCAGTGA | 0.0223 | -0.221 | -0.37 | -0.773 | -0.828 | -0.354 | 0.852 | 0.638 | -0.439 | 0.354 | 0.208 | 0.015 | -0.698 | -0.749 | -0.201 | -0.539 | -0.446 | -0.355 | 0.128 | 2
ATAAGTAGGTTAGCTGGGGTCATTCAGACTAGGC | 4.71 | 5.52 | 3.28 | 4.94 | 1.18 | 5.41 | 6.1 | 5.42 | 3 | 5.01 | 6.73 | 6.66 | 3.65 | 1.92 | 3.63 | 6.42 | 4.39 | 5.76 | 1.28 | 3.24
CCTGCTAGGTCATGGTCAGCCAATCTACAGTATG | 3.64 | 2.66 | -0.0941 | 1.68 | -0.0584 | 3.49 | 2.75 | 2.89 | 0.768 | 1.98 | 4.43 | 3.74 | 0.352 | 0.0677 | 1.85 | 1.21 | -0.386 | 2.49 | 0.141 | 3.9
AGAATGAGGTTATACGTAGATCCGGGAAGAAAGT | 1.84 | 1.4 | -0.0656 | 1.27 | -0.0516 | 3.09 | 1.65 | 2.1 | 0.93 | 1.68 | 3.81 | 2.11 | 0.942 | 0.253 | 0.53 | 0.73 | 0.508 | 1.02 | 0.0175 | 1.27
CGTCCTAGGTCAAGGTCAGTGAAAGAGACTCGAA | 5.87 | 4.07 | 0.811 | 3.5 | 0.178 | 4.87 | 4.31 | 4.45 | 1.48 | 3.5 | 3.53 | 4.08 | 0.311 | 0.279 | 3.52 | 3.4 | 0.941 | 4.02 | 1.1 | 5.01
ACTATTAGTTGACGTAGGGCAACCGATACGACGC | -0.0128 | -0.0574 | 0.207 | -0.148 | 0.503 | -0.147 | 1 | 0.00726 | 0.129 | 0.289 | 0.188 | 0.602 | 1.2 | 0.785 | 0.291 | -0.373 | 0.109 | -0.162 | 0.628 | 0.773
ATCTCTAGGTAAAACTTCAGTGAATCCCGAGGAT | 0.0366 | 0.047 | -0.183 | -0.182 | 0.628 | 0.249 | 0.323 | 0.56 | 0.176 | 0.539 | 1.85 | 1.8 | 1.22 | 0.94 | -0.0625 | -0.0735 | 0.231 | -0.12 | 0.676 | 0.128
GCGACTGGGGCATCAGCAGGTCACCATAACTTAA | 0.886 | 1.37 | 0.749 | 2.27 | -0.977 | 2.79 | 2.16 | 2.13 | 0.0296 | 1.03 | 4 | 4.06 | -0.0316 | -0.625 | 2.67 | 2.2 | 0.0166 | 3.04 | 0.0286 | 2.53
CCTACTGGGCCATCAGGTCATTTATATCAACGTT | 1.48 | 1.03 | 1.99 | 1.81 | 0.176 | 2.79 | 2.76 | 3.29 | 1.06 | 2.57 | 3.78 | 5.03 | 0.0191 | 0.266 | 1.09 | 1.59 | 0.478 | 2.06 | 0.492 | 1.75
ACCGAAAGGTCGACGAGGTGAGTATACACCGTTT | 4.37 | 3.09 | 0.178 | 2.83 | -0.0188 | 4.42 | 2.71 | 3.21 | 0.781 | 2.02 | 1.08 | 2.03 | 0.47 | 0.38 | 1.27 | 2.93 | 0.279 | 3.29 | 0.4 | 4.19
